Mtb FBA inh – Mtb fructose-bisphosphate aldolase inhibition; inhibition, % at 1 µM; AID 588726; purified M. tuberculosis FBA, fluorescence read-out; P9WQA3; hit rate 2.3% among 360,000; in the data active means inhibition above about 27%;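 further: 0% = vehicle and 100% = reference inhibitor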
Mtb bLac sens – beta-lactam sensitization of Mtb H37Rv; M. tuberculosis H37Rv growth with meropenem, percent inhibition; inhibition, % at 25 µM; hit rate 0.27% among 330,000; AID 434955; call rule not given here;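 further: growth measured after seven days incubation then overnight dye step; 0% = bacteria only wells and 100% = bacteria with antibiotic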
CCHFV vOTU inh – CCHFV vOTU protease inhibition | Pep-AMC fluorescence | inhibition, % at 11.5 µM | hit rate 0.55% among 370,000; further: 0% = vehicle wells with enzyme and 100% = no enzyme wells
MazF activator – activators of E. coli MazEF toxin-antitoxin RNase; P0AE70; FAM/BHQ RNA-DNA oligo cleavage fluorescence, 5 h; activation, % at 20 µM; hit rate 0.32% among 350,000; AID 504720; in the data active means activation above about 50%
Target sequence (P0AE70 whole entry, looked up): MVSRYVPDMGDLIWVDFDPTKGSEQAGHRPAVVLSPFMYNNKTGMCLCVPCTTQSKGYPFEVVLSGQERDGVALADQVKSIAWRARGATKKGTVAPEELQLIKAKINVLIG
GDH-TPI inh – inhibits GDH-TPI coupling enzymes, artifact for Mtb FBA screen. hit rate 1.2% among 360,000. inhibition, % at 4.8 µM. GDH-TPI coupled enzyme counterscreen, NADH absorbance;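 further: 0% = DMSO wells and 100% = wells lacking the enzyme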
The depositor's hits bear a star; ? = inconclusive; / = no result given; + = active, no number. In the library only some 4% were active in any assay of this set; here they are far more common. Unless noted, no stated cut-off is given here; in the data, active means inhibition above about 30%; inactive means the rest.

SMILES	Mtb FBA inh	Mtb bLac sens	CCHFV vOTU inh	MazF activator	GDH-TPI inh
O=C(/C=C/c1ccco1)Oc1cc(Br)cc(/C=N/NC(=O)c2ccccc2O)c1	2.7	0.9	12.6	1.8	43.2*
CCCCCC[C@H](CC)CN(C(=O)Oc1ccccc1)c1ccccc1	/	/	8.5	/	/
O=C(Nc1ccccc1)c1ccccc1NC(=O)c1ccccc1[N+](=O)[O-]	2.8	-4.6	-3.1	-1.2	3.4
Nc1ccc(Nc2nc(-c3cc4ccccc4oc3=O)cs2)cc1	0.4	-1.9	-4.3	-10.3	15.9
CCC(C)NC(=O)c1cc2cc3ccc(OC)cc3nc2s1 (centres undefined)	109.7*	63.5	-148.2	4.9	27.4
CC(C)CNC(=O)OCc1cn(Cc2cccc(F)c2)nn1	/	/	-4.0	/	/
CCOC(=O)c1cc2c(=O)n3ccccc3nc2n(Cc2ccco2)c1=NC(=O)c1ccccc1OCC	172.6*	7.0	-84.3	-14.2	9.9
COc1cccc2[nH]c3c(N4CCC5(CC4)OCCO5)ncnc3c12	149.0*	2.7	-200.7	3.0	11.7
COC(=O)[C@]12C[C@H](CC(=O)NCCc3ccccc3OC)C(=O)N(CCC3=CCCCC3)C1=C[C@H](C(C)C)O[C@@H]2C1CC1	/	/	15.5	/	/
CCOC(=O)c1ccc(-c2ccc(C=O)o2)cc1	16.5	/	-4.2	-37.9	21.5
COc1ccc(/C=C(/NC(=O)c2ccccc2)C(=O)N/N=C/c2ccc3c(c2)OCO3)cc1OC	-4.4	/	0.5	-14.2	64.5*
c1ccn2c(c1)nc1c2nc2ccccn21	+	?	-309.2	-3.5	16.8
COc1cccc(Cn2cc(COC(=O)NCC(C)C)nn2)c1	/	/	-5.3	/	/
CN(C)CCC(=O)N1C/C(=C/c2ccccc2)C(=O)/C(=C\c2ccccc2)C1	0.7	/	3.7	-9.9	35.3*
CC(C)Nc1cc(C(C)(C)C)nc2c(-c3ccccc3)cnn12	29.1*	5.7	-12.8	1.9	9.6
CC(=C/c1ccccc1)/C=N/NC(=O)c1cnccn1	-2.3	-10.7	12.9	6.6	42.6*
Cc1nc(NS(=O)(=O)c2ccccc2)sc1C(=O)N/N=C/c1ccccc1	4.5	17.6	14.4	3.9	46.8*
COc1ccc(-c2cncc3nccn23)cc1OC	5.7	/	-21.4	/	10.2

Bioassay records from PubChem BioAssay.
